From PubChem BioAssay (NCATS)
Results filed as inconclusive are left out. A call without a number means that no potency is given here. Calls of active or inactive are those of the source. Calls come from the whole dose curve; as a rule, active = well fitted inhibition curve with a large enough effect; inconclusive = small, poorly fitted or top-dose-only effect; inactive = flat fitted curve, though single readings scatter.

assay: qHTS for Inhibitors of Plasmodium falciparum (DD2) proliferation (AID 504314);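 note: parasite DNA measured by SYBR Green fluorescence after red cell lysis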; conditions: P. falciparum Dd2 in erythrocytes, SYBR Green growth, 72 h; series mostly up to 6.11 µM
How it was run: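 Quantitative HTS growth inhibition: SYBR Green I binding to parasite DNA after 72 h drug exposure of infected erythrocytes (0.3% parasitemia, 2.5% hematocrit). Signals normalized per plate to inhibitor and vehicle wells.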

Row | SMILES | Potency
1 | CC(=O)OC[C@H]1O[C@H](CC=NO[C@@H](C)c2cn([C@H](CO)Cc3ccccc3)nn2)C=C[C@@H]1OC(C)=O | inactive
2 | COc1cc2c(c(OC)c1)[C@H](C=Cc1ccccc1)[C@@H]([C@H](O)CO)OC2 | inactive
3 | C[C@@H]1CC[C@H]2C(=O)O[C@@H](Cc3ccccc3)CN2[C@@H]1c1ccc(Br)cc1 | inactive
4 | COC(=O)N[C@@H](c1cccc(F)c1)[C@@H](C)[N+](=O)[O-] | inactive
5 | CCN1C(=NCc2ccc(OC)cc2)NC(c2cccc(F)c2)C(C(=O)OC)=C1C (centres undefined) | inactive
6 | CCOC(=O)C1=CN(CCC=C(C)C)C(=O)NC1c1ccccc1 (centres undefined) | inactive
7 | CC(C)CON=C1C[C@@H](O)[C@@H](O)[C@@H]2[C@H]3C(=O)N(Cc4ccccc4)C(=O)[C@@H]3CC[C@@H]12 | inactive
8 | CC1(O)C(=O)C=C2C=C(c3ccc(C#N)cc3)OC=C2C1=O (centres undefined) | inactive
9 | COC(=O)CC=C[C@@H](C)[C@@H](C=NO[C@H](C)c1cn([C@H](CO)Cc2ccccc2)nn1)NS(=O)(=O)c1ccc(C)cc1 | inactive
10 | C[C@H]1Cc2c(-c3ccccc3)nc3c(c2CO1)CN(S(=O)(=O)c1ccc(Cl)c2nonc12)CC3 | inactive
11 | CCN1C(=NCCCCO)N[C@@H](CCc2ccccc2)[C@H](C(=O)OC)[C@H]1C | inactive
12 | COC(=O)N(C=Cc1ccc(OC)cc1)CCc1ccc(OC)c(OC)c1 | inactive
13 | Cc1noc(C)c1S(=O)(=O)N1CCc2nc(COc3ccccc3)c3c(c2C1)CO[C@@H](C)C3 | inactive
14 | C=C1C2c3ccccc3C(CC2(C)O[Si](C)(C)C)N1C(=O)OC (centres undefined) | inactive
